Rows were chosen to be rich in hits. Some 6.7% of all compounds tested hit in one or more screens of this group.
T cruzi growth-1: blocks T. cruzi growth in NIH3T3 culture; T. cruzi beta-gal in NIH3T3, GalScreen luminescence, 90 h; inhibition, % at 8.34 µM; 5.9% of 77,000 active; AID 624255;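 active = mean inhibition above about 93%, with at least 55% of replicates each passing it, limit read from the data, passing the limit was not always enough; inconclusive = only one of those two conditions holds; inactive = neither condition holds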
C diff HTS: C. difficile growth inhibition; Clostridium difficile clinical isolate growth, OD600, 24 h; active compounds read low; growth activity, negative = inhibition, % at 16 µg/mL (by protocol); 0.25% of 86,000 active; AID 1259249;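 active = mean growth activity at or below -80% and every replicate also at or below -80%; inconclusive = mean at or below -80% but some replicate above -80%; inactive = mean growth activity above -80%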;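 note: 0% = DMSO wells and -100% = levofloxacin 16 µg/mL wells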
Pf Dd2 inh: inhibitors of Plasmodium falciparum Dd2 growth; activity change, % at 10 µM; P. falciparum Dd2 growth, SYBR Green, 72 h; active compounds read low; 2.3% of 94,000 active; in the data active = activity change below about -80%; inconclusive = no clear call, values can overlap the other calls
T cruzi growth-2: inhibitors of T. cruzi proliferation; T. cruzi beta-gal in NIH3T3, GalScreen luminescence, 90 h; inhibition, % at 8.35 µM; 72% of 5,600 active; AID 651739; shares compounds with T cruzi growth-1;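 active = mean replicate inhibition above about 95% and at least 55% of replicates individually reaching it, limit read from the data; inconclusive = only one of the two criteria is met; inactive = neither criterion is met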
T cruzi growth-3: inhibitors of T. cruzi proliferation; inhibition, % at 2.09 µM; shares compounds with T cruzi growth-1; T. cruzi beta-gal in NIH3T3, GalScreen luminescence, 90 h; AID 651740; 21% of 5,600 active;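 active = mean inhibition above about 95%, with at least 55% of replicates also reaching it, limit read from the data; inconclusive = meets just one of the two conditions; inactive = meets neither condition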;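 note: plate controls were neutral control median for no effect and positive control median for full effect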
3T3 cytotox: cytotoxicity in mouse NIH/3T3 fibroblasts. AID 651742. shares compounds with T cruzi growth-1. 14% of 5,600 active. cytotoxicity (signal decrease), % at 8.35 µM. NIH/3T3 viability, CellTiter-Glo ATP luminescence, 90 h;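 active = mean signal decrease across replicates above about 35% based on untreated-well scatter, with enough replicates individually passing, limit read from the data; inconclusive = no rule stated though some were filed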;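 note: 0% = median of neutral control wells and 100% = median of positive control wells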
NIH3T3 tox 2: kills mouse NIH/3T3 fibroblasts. AID 651744. 56% of 5,600 active. NIH/3T3 viability, CellTiter-Glo ATP luminescence, 90 h. shares compounds with T cruzi growth-1. inhibition, % at 24.9 µM;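 active = mean loss of cell viability signal at or above a set limit, and enough replicates individually reaching it; inconclusive = meets only the mean limit or only the replicate share; inactive = meets neither condition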;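 note: 0% = median of neutral control wells and 100% = median of positive control wells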
* = called active by the depositor.

How did C[C@@H]1CN([C@H](C)CO)C(=O)c2c(c3ccccc3n2C)-c2ccccc2CO[C@H]1CN(C)S(C)(=O)=O do in these assays?
T cruzi growth-1: 12.8; Pf Dd2 inh: 9.4

How did C[C@@H]1CCCCO[C@@H](CN(C)C(=O)C2CCCCC2)[C@H](C)CN([C@H](C)CO)C(=O)c2cc(NC(=O)Nc3cccc4ccccc34)ccc2O1 do in these assays?
T cruzi growth-1: inconclusive; C diff HTS: -5.3; Pf Dd2 inh: -41.0; T cruzi growth-2: 109.5*; T cruzi growth-3: 105.0*; 3T3 cytotox: -39.5; NIH3T3 tox 2: -21.9

How did Cc1ccccc1-c1ccc([C@H]2[C@H](CO)N3CCCCN(S(C)(=O)=O)C[C@@H]23)cc1 do in these assays?
T cruzi growth-1: 108.9*; C diff HTS: -2.9; Pf Dd2 inh: 16.7; T cruzi growth-2: 95.8*; T cruzi growth-3: 65.5; 3T3 cytotox: 29.2; NIH3T3 tox 2: 35.5*

What do the screens show for `O=C(NC1CCCC1)[C@@H]1[C@@H](CO)[C@@H]2Cn3c(ccc(-c4cccnc4)c3=O)[C@@H]2N1CCc1ccccc1`?
T cruzi growth-1: 46.0; C diff HTS: 3.2; Pf Dd2 inh: -9.9

What do the screens show for `N#Cc1cccc(-c2ccc3c(c2)[C@@H]2[C@@H](CCN2C(=O)C2CCCCC2)[C@H](CO)N3)c1`?
T cruzi growth-1: 82.8; C diff HTS: 10.5; Pf Dd2 inh: -14.7

What do the screens show for `COc1ccc(NC(=O)Nc2ccc3c(c2)C(=O)N([C@@H](C)CO)C[C@@H](C)[C@@H](CN(C)Cc2ccc4c(c2)OCO4)OCCCC[C@H](C)O3)cc1`?
T cruzi growth-1: 78.6; C diff HTS: 6.7; Pf Dd2 inh: -69.7

How did C[C@@H]1CN([C@@H](C)CO)C(=O)c2cc(C#Cc3ccccc3F)cnc2O[C@H]1CN(C)C(=O)Cc1ccccc1 do in these assays?
T cruzi growth-1: 119.8*; C diff HTS: -5.8; Pf Dd2 inh: -27.1; T cruzi growth-2: 111.2*; T cruzi growth-3: 105.7*; 3T3 cytotox: 22.4; NIH3T3 tox 2: inconclusive

Results for C[C@H](O)C#Cc1ccc([C@@H]2[C@@H](CO)N3CCCCN(C(=O)c4ccc(F)cc4)C[C@@H]23)cc1 ?
T cruzi growth-1: 40.9; C diff HTS: 0.1; Pf Dd2 inh: 4.8

Results for Cc1noc(C)c1NC(=O)N(C)C[C@@H]1OCCCC[C@H](C)Oc2ccc(NC(=O)Nc3ccc(F)cc3)cc2C(=O)N([C@@H](C)CO)C[C@@H]1C ?
T cruzi growth-1: -10.6; C diff HTS: -1.2; Pf Dd2 inh: -50.9

How did Cc1ccc(S(=O)(=O)Nc2ccc3c(c2)C(=O)N([C@@H](C)CO)C[C@@H](C)[C@H](CN(C)S(=O)(=O)c2ccc(C)cc2)OCCCC[C@H](C)O3)cc1 do in these assays?
T cruzi growth-1: inconclusive; Pf Dd2 inh: -63.9; T cruzi growth-2: 106.1*; T cruzi growth-3: 69.2; 3T3 cytotox: 5.9; NIH3T3 tox 2: 57.8*

How did C[C@H](CO)N1C[C@H](C)[C@@H](CN(C)Cc2ccc3c(c2)OCO3)Oc2ccc(N(C)C)cc2CC1=O do in these assays?
T cruzi growth-1: 132.6*; C diff HTS: -5.0; Pf Dd2 inh: -7.0; T cruzi growth-2: 104.5*; T cruzi growth-3: 90.0; 3T3 cytotox: 25.1; NIH3T3 tox 2: 31.3*

Results for Cc1ccccc1-c1ccc2c(c1)O[C@H](CN(C)C(=O)Nc1ccccc1)[C@@H](C)CN([C@H](C)CO)S2(=O)=O ?
T cruzi growth-1: inconclusive; C diff HTS: 0.2; Pf Dd2 inh: -25.5; T cruzi growth-2: 78.8; T cruzi growth-3: -9.4; 3T3 cytotox: 17.6; NIH3T3 tox 2: 28.0*

How did C[C@H](O)C#Cc1ccc([C@H]2[C@@H](CO)N3CCCCN(C(=O)c4ccncc4)C[C@@H]23)cc1 do in these assays?
T cruzi growth-1: 12.2; C diff HTS: -0.9; Pf Dd2 inh: 18.5

What do the screens show for `COCC(=O)N1C[C@H](C)[C@@H](OC)CN(C)C(=O)c2ccc(NC(=O)Nc3ccccc3)cc2OC[C@H]1C`?
T cruzi growth-1: -3.2; C diff HTS: -0.6; Pf Dd2 inh: -14.9

What do the screens show for `COc1ccc2c3c([nH]c2c1)[C@H](CO)N(Cc1ccccc1OC)CC31CN(S(C)(=O)=O)C1`?
C diff HTS: 3.7; Pf Dd2 inh: -61.3

What do the screens show for `O=S(=O)(Cc1ccccc1)N1CCCCN2[C@H](CO)[C@H](c3ccc(C#Cc4ccccc4)cc3)[C@H]2C1`?
T cruzi growth-1: -2.1; C diff HTS: 22.4; Pf Dd2 inh: -67.0

What do the screens show for `COCC#Cc1ccc2c(c1)O[C@H](CN(C)Cc1ccncc1)[C@@H](C)CN([C@H](C)CO)S2(=O)=O`?
T cruzi growth-1: 44.4; C diff HTS: -0.1; Pf Dd2 inh: 27.1

Results for Cc1ccc(S(=O)(=O)N(C)C[C@H]2OCCCC[C@@H](C)Oc3ccc(NC(=O)C4CCCCC4)cc3C(=O)N([C@@H](C)CO)C[C@@H]2C)cc1 ?
T cruzi growth-1: 40.5; C diff HTS: 4.5; Pf Dd2 inh: -75.9

What do the screens show for `C[C@@H]1CCCCO[C@H](CN(C)C(=O)Nc2ccccc2)[C@H](C)CN([C@@H](C)CO)C(=O)c2cc(NS(=O)(=O)c3ccc(Cl)cc3)ccc2O1`?
T cruzi growth-1: inconclusive; C diff HTS: 10.3; Pf Dd2 inh: -73.9; T cruzi growth-2: 101.2*; T cruzi growth-3: 76.5; 3T3 cytotox: -1.8; NIH3T3 tox 2: -3.6

How did C[C@H](CO)N1C[C@H](C)[C@H](CN(C)C(=O)Nc2cccc3ccccc23)Oc2ncc(C#Cc3ccc(F)cc3)cc2C1=O do in these assays?
C diff HTS: -10.0; Pf Dd2 inh: -75.0

What do the screens show for `C[C@@H]1CCCCO[C@@H](CN(C)C(=O)Nc2cccc3ccccc23)[C@H](C)CN([C@@H](C)CO)C(=O)c2cc(NC(=O)Nc3ccc(C(F)(F)F)cc3)ccc2O1`?
T cruzi growth-1: 52.2; C diff HTS: 2.9; Pf Dd2 inh: -14.1

What do the screens show for `C[C@@H]1CN([C@@H](C)CO)C(=O)Cc2cc(NC(=O)Cc3cn(C)c4ccccc34)ccc2O[C@H]1CN(C)Cc1ccc(-c2ccccc2)cc1`?
T cruzi growth-1: 69.2; C diff HTS: 9.7; Pf Dd2 inh: -70.8

What do the screens show for `C[C@@H]1CN([C@@H](C)CO)C(=O)c2cc(NC(=O)c3ccncc3)ccc2O[C@@H]1CN(C)Cc1ccc(C(=O)Nc2ccccc2N)cc1`?
C diff HTS: 0.9; Pf Dd2 inh: -73.1

How did C[C@H]1CN([C@@H](C)CO)S(=O)(=O)c2ccc(/C=C/c3ccccc3)cc2O[C@@H]1CN(C)C(=O)Nc1cc(F)ccc1F do in these assays?
C diff HTS: 1.3; Pf Dd2 inh: 43.0

Results for C[C@@H]1CN([C@H](C)CO)C(=O)c2cccc(NC(=O)C3CC3)c2O[C@H]1CN(C)Cc1ccncc1 ?
T cruzi growth-1: 10.6; C diff HTS: 2.1; Pf Dd2 inh: -8.1
